From PubChem BioAssay AID901 (National Center for Advancing Translational Sciences (NCATS), 2007)
In all, about 120,000 compounds went through this assay and fewer than 10 were called active. About 4% were inconclusive and are not listed. A selection follows. Unmarked numbers belong to inactive results. The call rests on the fitted dose curve; in most records, active means well fitted curve in the direction sought with a large enough effect in the signal ratio (not every such curve was filed as active); inconclusive means small, poorly fitted or top-dose-only effect, or a change in a side signal; inactive means no such curve, though single readings can be large or run the other way; the % refers to the signal ratio.

Each compound was assayed against Inositol monophosphatase 1 (Rattus norvegicus) (UniProt P97697) (assay: qHTS Assay for Identifying the Cell-Membrane Permeable IMPase Inhibitors). Details: CHO-M1 cells, HTRF TR-FRET ratio; series mostly up to 46.1 µM; inhibition (IP1 accumulation): at the top concentration.
Excerpt: NCGC IMPase Assay Overview
Lithium has been widely used for the treatment of bipolar disorder. But lithium has a narrow therapeutic index and it can cause side effects such as thirst, weight gain, tremor, polyuria and memory problems. Although the mechanism for lithium action in treatment of bipolar disorder is still not fully understood, inhibition of inositol monophosphatase (IMPase) and the subsequent depletion of the inositol pool in living cells have been implicated as the primary therapeutic benefit of lithium therapy. Therefore, a selective IMPase inhibitor with reduced side effects might be a good drug candidate to replace lithium for the treatment of bipolar disorder. Several IMPase inhibitors have been discovered previously. However, they are not suitable for therapeutic use because of their poor cell membrane penetrability or oral bioavailability; the development of new cell-permeable IMPase inhibitors is needed.
IMPase catalyzes the hydrolysis of inositol-1-phosphate (IP1) to release free inositol. Binding of an agonist to a Gq coupled GPCR results in the activation of PLC, which hydrolyzes the PIP2 to form inositol-1,4,5-trisphosphate (IP3) and diacyl glycerol (DAG). While DAG activates protein kinase C (PKC), IP3 triggers the elevation of intracellular free Ca2+. The IP3 is very rapidly inactivated by hydrolysis to IP2, IP1 and then inositol by a series of enzymes including IMPase. Free inositols are used for synthesis of PI and thus start another inositol cycle.
To identify new cell-permeable IMPase inhibitors, we developed a cell-based IMPase assay in which the cytosolic IP1 is measured by a time-resolved fluorescence resonance energy transfer (TR-FRET) assay. In this assay, an IP1 specific antibody is used to detect the labeled IP1 tracer. When the cell lysate contains the elevated IP1 due to the inhibition of IMPase, the TR-FRET between the labeled antibody and IP1 tracer is disrupted resulting in a reduction in the total signal. Since the TR-FRET is used, this cell-based assay is a homogenous assay without cell wash and medium change that is suitable for assay miniaturization and HTS.
NCGC IMPase Assay Protocol Summary
A Chinese hamster ovary (CHO) cell line stably expressing the M1 receptor (CHO-M1) was obtained from ATCC and maintained in F-12 Kaighn's media (Invitrogen, Carlsbad, CA, 21127) supplemented with 10 % FBS, 100 units/ml penicillin, 100 ug/ml streptomycin and 250 ug/ml geneticin at 37C, 5% CO2 in a humidified atmosphere. Before the assay, aliquots of cells were frozen and stored at -135C. The assay was performed in 1536-well format. Data are reported for both the ratio of the two emission wavelengths, and also for the component 'donor' channel, Em2=620. […] AC50 values were determined from concentration-response data modeled with the standard Hill equation.
IMPase 1536-well assay protocol:
(1) Plate 4 ul/well (2000 cells) of cell suspension from frozen CHO-M1 Cells in white, tissue culture treated 1536-well plates that are cultured at 37C, 5 % CO2 for 16 to 30 hours.
(2) Add 23 nl/well of compound in DMSO solution. The final titration for each compound was between 0.6 nM and 46 uM.
(3) Add 1 ul of carbachol (50 uM in stimulation buffer containing10mM HEPES, 1mM CaCl2, 0.5 mM MgCl2, 4.2 mM KCl, 146 mM NaCl, 5.5 mM glucose, 50mM LiCl, pH 7.4.
(4) Incubation at 37C, 5 % CO2 for 30 min.
(5) Add 1 ul/well of d2-conjugated IP1 (d2-IP1) and 1 ul/well of Eu+ cryptate conjugated anti-IP1 antibody (Eu+-Ab) prepared in the cell lysis buffer, both from the IP-One kit (Cisbio, MA).
(6) Incubate at room temperature for 10 minutes.
(7) Detect the assay plate (Ex = 320, Em1 =665 and Em2 620) in a ViewLux plate reader.
inositol monophosphatase, IMPase, IMPase inhibitor, lithium, bipolar disorder, IP-One, HTRF, qHTS, NIH roadmap, NCGC
Note: In the gene ID and protein GI references for this assay, rat IMPase is referenced instead of hampster as hamster accession numbers were not available.
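Further: plate controls were DMSO basal wells for no effect and reference inhibitor wells for full effect; higher means more IMPase inhibition seen as more IP1 and lower FRET ratio.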

Chain of Inositol monophosphatase 1 (Rattus norvegicus) (P97697 whole entry, looked up): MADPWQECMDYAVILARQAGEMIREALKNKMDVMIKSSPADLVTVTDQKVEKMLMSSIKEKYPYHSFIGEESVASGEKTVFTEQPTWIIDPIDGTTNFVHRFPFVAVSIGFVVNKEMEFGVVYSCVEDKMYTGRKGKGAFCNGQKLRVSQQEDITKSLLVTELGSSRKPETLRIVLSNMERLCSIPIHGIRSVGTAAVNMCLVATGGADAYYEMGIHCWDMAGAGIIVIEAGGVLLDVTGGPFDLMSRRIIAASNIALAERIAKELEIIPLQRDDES

| SMILES | inhibition (IP1 accumulation) |
| --- | --- |
| C/C(CC1CC(C)(C)OC1=O)=N/Nc1nc(-c2ccccc2)cs1 (configuration not stated) | 12.5% |
| Cc1ccc(C)c(N2CCN(C(=O)C3CCC(CNS(=O)(=O)c4cccs4)CC3)CC2)c1 (configuration not stated) | 7.32% |
| CCc1nc2nc(C)cc(Nc3ccc(F)c(Cl)c3)n2n1 | 7.04% |
| Cn1c(=O)c2c(nc(SCC(=O)Nc3ccc(F)cc3)n2Cc2ccc(Cl)cc2)n(C)c1=O | -2.31% |
| COc1ccc(NC(=O)C2CCCN(S(=O)(=O)c3c(C)[nH]c(=O)[nH]c3=O)C2)c(OC)c1 (configuration not stated) | 2.41% |
| OCC(CO)(CO)NCc1ccc(-c2ccccc2)cc1 | -8.01% |
| CCCCCCCCC(=O)NCCOc1ccccc1 | 2.86% |
| Cc1cc(NC(=O)C2CCC(CNS(=O)(=O)c3ccc(Br)s3)CC2)ccc1Br (configuration not stated) | 10.5% |
| C[n+]1ccccc1C1CCCC/C1=N\Nc1ccc([N+](=O)[O-])cc1[N+](=O)[O-] (configuration not stated) | 10.4% |
| CC1=C(C(=O)OCC2CCCCC2)C(c2c(F)cccc2Cl)CC(=O)N1 (configuration not stated) | -0.576% |
| CCN(C(=O)COC(=O)c1cc(NS(=O)(=O)c2ccc(Cl)c([N+](=O)[O-])c2)ccc1O)C1CCCCC1 | 1.32% |
| COC(=O)c1cc(NC(=O)CCS(=O)(=O)c2cc(Br)cc3c2N(C(=O)C2CC2)CC3)cc(C(=O)OC)c1 | 5.34% |
| COc1ccccc1CN(C)C(=O)C1(c2ccc(Cl)cc2)CC1 | 3.44% |
| COc1ccc(OC)c(NC(=O)C2CCN(S(=O)(=O)c3ccc(C)cc3)CC2)c1 | 2.44% |
| COc1cc(/C=N/NC(=O)CCc2n[nH]c(=O)[nH]c2=O)ccc1O | -1.58% |
| CCCCSc1ncnc2c1sc1nc(N3CCOCC3)c3c(c12)CCCC3 | -3.4% |
| Cc1c(Cl)c([N+](=O)[O-])nn1CCCC(=O)NC(C)c1ccccc1 (configuration not stated) | -2.01% |
| Cc1cc(C)cc(OCC(=O)Nc2c(C(=O)c3ccccc3)oc3ccccc23)c1 | 2.24% |
| CCN(Cc1ccccc1)Cc1c(O)ccc2c(=O)c(-c3ccc(Cl)cc3Cl)coc12 | 7.15% |
| Cn1c(=O)c2c(ncn2CC(=O)Nc2cccc(C(F)(F)F)c2)n(C)c1=O | -20% |
| CSCCC(NC(=O)c1cc([N+](=O)[O-])cc([N+](=O)[O-])c1)c1nc2ccccc2[nH]1 (configuration not stated) | -0.726% |
| CCOc1cc(NC(=S)NCCCOC)c(OCC)cc1NC(=O)c1ccco1 | 12.9% |
| O=C(CN1CCc2ccccc21)NC(c1ccccc1)c1ccccc1 | -0.223% |
| CCOC(=O)CC(NC(=O)C1c2ccccc2Oc2ccccc21)c1ccc(C)cc1 (configuration not stated) | 4.4% |
| O=C(COC(=O)CSc1nnc(-c2ccc(Cl)cc2)o1)Nc1cc(Cl)cc(Cl)c1 | -3.97% |
| Cc1ccc(-c2nnc(Nc3ccc(OCC(N)=O)cc3)c3ccccc23)cc1S(=O)(=O)NCC1CCCO1 (configuration not stated) | 2.48% |

| SMILES | inhibition (IP1 accumulation) |
| --- | --- |
| CCOC(=O)c1ccc(-c2ccc(/C=C(\C#N)C(=O)Nc3ccc(OCC)cc3)o2)cc1 | -2.33% |
| Cc1ccc(-n2c(SCC(=O)N3c4ccccc4Sc4ccccc43)nnc2-c2ccncc2)cc1 | 0.458% |
| CCn1c2ccccc2c2cc(CN3CCN(Cc4cccc(Cl)c4)CC3)ccc21 | -5.33% |
| O=C(Cc1ccc(Cl)cc1)Nc1ccc2nn(-c3ccc(Cl)cc3)nc2c1 | -15.5% |
| CCNC(=S)N1CCC(c2nc3cc(C)c(C)cc3[nH]2)CC1 | 6.97% |
| Cc1cc(Cl)ccc1OCC(=O)N(Cc1ccc(N(C)C)cc1)C1CCS(=O)(=O)C1 (configuration not stated) | 17.8% |
| CCNS(=O)(=O)c1ccc(NC(=O)CSc2nc(-c3ccco3)cc(C(F)(F)F)n2)cc1 | -3% |
| N#C/C(=C\c1cccc(F)c1)c1nc(-c2cc3c(ccc4ccccc43)oc2=O)cs1 | -6.22% |
| Cc1ccc(N2CC(c3nnc(Cc4ccccc4Cl)o3)CC2=O)cc1 (configuration not stated) | 0.844% |
| Cc1ccc(C(=O)Nc2nc(-c3ccccc3)ns2)cc1 | -1.28% |
| Cc1ccc(-n2c3nc(=O)[nH]c(=O)c-3cc3c(Cl)cccc32)cc1 | -9.56% |
| COC(=O)c1c(C)oc2ccc(N(C(=O)Oc3ccccc3)S(=O)(=O)c3ccccc3)cc12 | 1.56% |
| CCC(C(=O)OCC(=O)Nc1c(Cl)cc(Cl)cc1Cl)c1ccccc1 (configuration not stated) | -0.261% |
| CCn1c(=O)c(=O)n(CC)c2cc(N3CCCCC3)c(NC(=O)c3ccc(Cl)cc3)cc21 | -8.55% |
| COc1ccc(NC(=O)Cn2c(=O)n(Cc3ccc(C(=O)NCc4ccccc4Cl)cc3)c(=O)c3ccccc32)cc1 | -0.241% |
| CC1=Nc2cc(C(=O)N3CCC(C)CC3)ccc2Sc2ccc(Cl)cc21 | 17.1% |
| COCCNC(=O)c1ccc2c(c1)N=C(C)c1cc(C)ccc1S2 | 10.2% |
| Cc1cccc(C)c1OCC(=O)NC(Cc1c[nH]c2ccccc12)C(=O)O (configuration not stated) | -1.15% |
| COc1ccc(-c2csc3ncnc(Oc4ccc5c(C)cc(=O)oc5c4)c23)cc1 | -7.79% |
| CC(C)(C)C(=O)NC(NC(=S)Nc1ccc(S(N)(=O)=O)cc1)C(Cl)(Cl)Cl (configuration not stated) | 3.28% |
| CCOC(=O)c1cnc2ccc(F)cc2c1Nc1ccc2c(c1)OCCO2 | 6.89% |
| COc1ccc(CNC(=O)CCCn2nc(C)c([N+](=O)[O-])c2C)cc1 | -0.911% |
| Cc1cc[n+](-c2[nH]c(=O)sc2/C=N/NC(=O)c2ccccc2[O-])cc1C | 2.47% |
| COc1ccc(-c2noc(CCC(=O)N(C)c3ccccc3C)n2)cc1 | 0.521% |
| CCOC(=O)c1c(C)n(S(=O)(=O)c2ccc(C)cc2C)c2ccc(NS(=O)(=O)c3ccc(C)cc3C)cc12 | 5.61% |
| CCC1CCCCN1C(=S)Nc1ccc(SC(F)F)cc1 (configuration not stated) | 0.235% |
